Mac1 fbg inh: blocks human CD11b/CD18 adhesion to fibrinogen; P05107+P11215; K562 CD11b/CD18 adhesion to fibrinogen, ATPlite luminescence; Mn2+ added to activate the integrin; inhibition, % at 10 µM; actives 0.54% (n = 93,000); AID 1497;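 active means primary inhibition of 50% or more at 10 µM, then 40% or more on retest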
CYP2C9 act: increases human cytochrome P450 2C9 activity | P11712 | recombinant CYP2C9, luciferin-H conversion, luminescence; active compounds read high; factor 1 = untreated enzyme, 0 = blocked | activation factor at 5 µM | actives 1.4% (n = 96,000);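 active means activation factor of 2 or more for CYP2C9 at a 5 µM dose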
CYP2C9 inhib: human CYP2C9 inhibition | P11712 | CYP2C9 Supersomes, luciferin-H conversion, luminescence | inhibition, % at 5 µM | actives 20% (n = 96,000);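 active means blocking of liver enzyme CYP2C9 beyond about 50% at 5 µM, limit read from the data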
CD11b adhes enh: CD11b/CD18-fibrinogen binding enhancement; actives 0.07% (n = 93,000); K562 CD11b/CD18 adhesion to fibrinogen, ATPlite luminescence; AID 1499; P05107+P11215; activation, % at 10 µM;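 active means 10 µM primary screen giving 50% or more activity, confirmed by 40% or more on retest at that dose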
CYP2C19 activ: increases human CYP2C19 enzyme activity. P33261. recombinant CYP2C19, luciferin-H EGE luminescence; active compounds read high; 0 = fully inhibited enzyme, 1 = untreated enzyme. activation factor at 5 µM. 96,000 tested, under 10 active. AID 1025;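 active means activation factor of at least 2 at 5 µM in the primary screen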
Target sequence (P33261 whole entry, looked up): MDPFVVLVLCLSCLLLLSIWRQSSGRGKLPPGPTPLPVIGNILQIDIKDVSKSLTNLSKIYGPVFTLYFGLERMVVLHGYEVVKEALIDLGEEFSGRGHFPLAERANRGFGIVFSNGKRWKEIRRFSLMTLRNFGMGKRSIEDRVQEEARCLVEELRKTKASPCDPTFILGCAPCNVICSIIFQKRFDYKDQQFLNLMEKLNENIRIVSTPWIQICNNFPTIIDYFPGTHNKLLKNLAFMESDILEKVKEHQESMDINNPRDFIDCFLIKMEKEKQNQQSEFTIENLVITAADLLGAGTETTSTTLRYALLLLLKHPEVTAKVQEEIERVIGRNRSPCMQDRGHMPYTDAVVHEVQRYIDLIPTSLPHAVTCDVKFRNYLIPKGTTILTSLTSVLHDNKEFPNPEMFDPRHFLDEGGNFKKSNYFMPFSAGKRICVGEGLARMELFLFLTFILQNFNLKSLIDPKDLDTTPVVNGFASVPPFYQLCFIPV
CYP2C19 inhib: inhibitors of human CYP2C19 | P33261 | CYP2C19 Supersomes, luciferin-H EGE luminescence, 30 min | inhibition, % at 5 µM | actives 21% (n = 96,000) | AID 778;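 active means CYP2C19 inhibition above a set limit at 5 µM in the primary screen, cut at about 50% in these data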
Hits are given with their value; 0 = inactive; - = not tested or not shown. The list is not random: actives were taken first. Their share in the collection is about 28%.

SMILES	Mac1 fbg inh	CYP2C9 act	CYP2C9 inhib	CD11b adhes enh	CYP2C19 activ	CYP2C19 inhib
O=C(COC(=O)c1ccccn1)Nc1cccc(Cl)c1Cl	0	0	0	0	0	84.4
CCCCN(CCCC)C(=O)c1nsnc1-c1ccccc1O	0	0	0	0	0	0
O=C(O)c1ccc(F)c(S(=O)(=O)Nc2ccccc2Cl)c1	0	0	0	0	0	0
O=C(O)c1cnn2c(C(F)(F)F)cc(-c3ccco3)nc12	0	0	0	0	0	0
COC(=O)C1CCN(C(=O)c2cc3ccccc3oc2=O)CC1	0	2.2	0	0	0	56.4
CCc1c(C)nc2ncnn2c1N1CCC(C(=O)N2CCN(c3ccc(F)cc3)CC2)CC1	0	0	0	0	0	61
CCOc1ccc2[nH]c(=O)c(CN(Cc3ccccc3)C(=O)N3CCCC3)cc2c1	0	0	0	0	0	0
Cc1cc2nc(SCCOC(=O)Nc3ccc(Cl)cc3)nc(C)c2cc1C	0	0	0	0	0	0
CCOc1cc(S(=O)(=O)NCc2ccccn2)c(C)cc1C	0	0	0	0	0	59
COC(=O)c1ccc(NC(=S)NCCc2cccc(C)c2)cc1	0	0	79.4	0	0	76.6
CSc1nc(C)cc(OCNC(=O)c2cccs2)n1	0	0	0	0	0	0
Cc1cccc(C)c1NC(=O)CSc1nnc(-c2ccoc2C)n1C	0	0	0	0	0	0
COc1cc(/C=C(\C#N)C(=O)c2c(C)[nH]c3ccccc23)cc(OC)c1OC	0	-	-	0	-	-
Cc1cc(C(F)(F)F)n(-c2nc(C(=O)Nc3ccccc3Oc3ccccc3)cs2)n1	0	0	0	0	0	0
O=C(NCC(c1cccs1)N1CCOCC1)c1ccc(Br)o1 (stereo unspecified)	0	0	0	0	0	0
CCOC(=O)Cn1c(-c2nonc2NC(=O)c2ccccc2F)nc2ccccc21	0	0	92	0	0	0
CCS(=O)(=O)N1CCCC(C(=O)NC2CCCC2)C1 (stereo unspecified)	0	0	0	0	0	0
CC1(C)Cc2nc(N)c(C(=O)NCCO)cc2CO1	0	0	0	0	0	0
Cc1cc(N2CCN(C(=O)OC(C)(C)C)CC2)n2ncnc2n1	0	0	0	0	0	0
O=C(N1CCOCC1)N1CCN(S(=O)(=O)c2ccccc2)C1	0	0	0	0	0	0
CC(=O)c1c[nH]c(C(=O)NCC2CCCO2)c1 (stereo unspecified)	0	0	0	0	0	69
Cc1ccc(NC(=O)CN2CCCN(S(=O)(=O)c3ccc(Br)s3)CC2)cc1	0	0	0	0	0	91.4
O=C(NCC(=O)N(Cc1ccccc1)C(C(=O)NC1CCCC1)c1ccco1)c1ccco1 (stereo unspecified)	0	0	0	0	0	0
Cc1ccc(OCCCC(=O)Nc2nncs2)cc1	0	0	74	0	0	88
CCOC(=O)c1nc[nH]c1C	0	0	0	0	0	0
SMILES	Mac1 fbg inh	CYP2C9 act	CYP2C9 inhib	CD11b adhes enh	CYP2C19 activ	CYP2C19 inhib
CCC(C)NS(=O)(=O)c1ccc(OC)c(Cl)c1Cl (stereo unspecified)	0	0	0	0	0	70
CCCCC(=O)Nc1nc(C)c(-c2csc(Nc3cc(Cl)ccc3OC)n2)s1	0	0	0	0	0	0
C/C(=N\NC(=O)COc1ccc(C)cc1C(C)C)c1ccc(-n2ccnc2)cc1	0	-	-	0	-	-
Cc1ccc(-c2nnn(CC(=O)Nc3ccccc3-c3ccccc3)n2)c(-n2cnnn2)c1	0	0	52.2	0	0	0
O=C(c1ccccc1)N(Cc1ccco1)C1CCS(=O)(=O)C1 (stereo unspecified)	-	0	0	-	0	0
C=CCSC1=NC(N)=C(C#N)C2(CCCCC2)C1C(N)=O (stereo unspecified)	0	0	0	0	0	89
CS(=O)(=O)N(CC(=O)NC1CCCC1)Cc1ccc(Cl)cc1	0	0	0	0	0	58
O=C(CN1C(=O)NC2(CCCc3ccccc32)C1=O)N1CCN(C(=O)c2ccco2)CC1 (stereo unspecified)	0	0	0	0	0	0
CN1CCN(S(=O)(=O)c2ccc(NC(=O)c3csc4ccccc34)cc2)CC1	0	0	0	0	0	0
COc1ccc(/C(C#N)=C/c2c(-c3ccc(Cl)cc3)nc3c(C)cccn23)cc1	-	0	57	-	0	52
Cc1cc(C)c2cc(CN(Cc3ccco3)C(=O)NCc3ccccc3)c(=O)[nH]c2c1	0	0	55	0	0	0
Cc1cc(=O)n2[nH]c(-c3ccc(F)cc3)nc2n1	0	0	0	0	0	0
Cc1ccccc1S(=O)(=O)Nc1nc2ccccc2nc1N1CCOCC1	0	0	70.5	0	0	0
O=C1CSC(c2ccccn2)N1Cc1cn2ccccc2n1 (stereo unspecified)	0	0	0	0	0	0
O=c1c(Cc2ccc(Cl)cc2Cl)c(O)ccn1Cc1ccc(Cl)cc1	0	0	0	0	0	54
O=C(Nc1ccccc1-c1ccccc1)c1ccc(NC(=O)c2ccco2)cc1	0	0	0	0	0	53.0
CCOC(=O)c1cc(C(=O)OCC)c2cccc(C)n2c1=O	0	0	0	0	0	0
COc1ccc(OCC(=O)OCCN2C(=O)c3ccccc3C2=O)cc1	0	0	0	0	0	0
CC(C)CC(=O)Nc1ccc(S(=O)(=O)NCc2ccco2)cc1	0	0	0	0	0	0
CCOc1ccc(Nc2nc(Cc3nnc(SCC(=O)c4ccc(C)c(C)c4)o3)cs2)cc1	0	0	0	0	0	0
COc1ccc(C2C(C(=O)Nc3ccccn3)=C(C)Nc3ncnn32)c(OC)c1 (stereo unspecified)	0	0	0	0	0	0
CCOc1ccccc1N1CCN(C(=O)c2cc[n+]([O-])cc2)CC1	0	0	0	0	0	80
Nc1nnc(CCC2CCCCC2)s1	0	0	0	0	0	73
N#C/C(=C/c1ccc(Sc2nc3ccccc3[nH]2)o1)c1cccc(F)c1	0	0	95	0	0	92
Cc1nc2cc(-c3ccccc3)nn2c(C)c1CCC(=O)NCc1ccco1	0	0	52	0	0	56
SMILES	Mac1 fbg inh	CYP2C9 act	CYP2C9 inhib	CD11b adhes enh	CYP2C19 activ	CYP2C19 inhib
CCc1nc(SCC(=O)NNC(=O)C(C)C)c2ccccc2n1	0	0	0	0	0	0
Cc1ccc(C(=O)COC(=O)c2n[nH]c(=O)c3ccccc23)cc1	0	0	0	0	0	0
CCN(CC)CCOc1c(Br)ccc2c1sc1nc3n(c(=O)c12)CCC3	0	0	0	0	0	84
COc1ccc(C(=O)N2CCCC(C(=O)N3CCCCCC3)C2)cc1 (stereo unspecified)	0	0	0	0	0	0
O=C(Nc1cccnc1)c1cccc(S(=O)(=O)N2CCOCC2)c1	0	0	0	0	0	0
O=C(NCCc1nc2ccccc2[nH]1)Nc1ccccc1	0	0	0	0	0	0
C(=N\n1cnnc1)/c1cccc(Oc2ccccc2)c1	0	0	57.1	0	0	76.9

Source: PubChem (Sanford-Burnham Center for Chemical Genomics)
